SSB-PriA inh – inhibitors of Klebsiella pneumoniae PriA binding to SSB C-terminal tail, primary screen, biochemical, AlphaScreen. inhibition, % at 33 µM. hit rate 0.6% among 430,000. PriA–SSB C-terminal tail interaction (Klebsiella pneumoniae). AlphaScreen SSBct-PriA binding, biotinylated peptide; in the data active = inhibition mostly above about 37%, no sharp cut-off; inactive = mostly below about 20%;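 note: plate controls were negative control peptide for no effect and reference peptide for full effect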
Rv3671c inh – Rv3671c serine protease inhibitors, primary screen, biochemical, fluorescence polarization, M. tuberculosis H37Rv | inhibition, % at 5.96 µM | AID 2606, 2010 | hit rate 0.048% among 320,000; in the data active = inhibition above about 38%;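 note: extracellular domain of Rv3671c used as enzyme; 0% = enzyme with DMSO and 100% = no enzyme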
GDH-TPI counter-1 – GDH-TPI coupling enzyme inhibitors, primary screen, artefact control for M. tuberculosis FBA inhibitor project, biochemical, absorbance, full deck; GDH-TPI coupled enzyme counterscreen, NADH absorbance; inhibition, % at 4.8 µM; hit rate 1.2% among 360,000; AID 588335, 2011; in the data active = inhibition above about 30%;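 note: 0% = DMSO wells and 100% = wells lacking the enzyme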
Mtb UGM inh – M. tuberculosis UGM enzyme inhibitors, primary screen, biochemical, fluorescence polarization, single point; inhibition, % at 10 µM; hit rate 0.06% among 320,000; AID 504406, 2011; UDP-galactopyranose mutase (Mycobacterium tuberculosis (strain ATCC 25618 / H37Rv)), …; purified UGM, fluorescence polarization probe displacement; in the data active = inhibition above about 10%, passing the limit was not always enough; inconclusive = no clear call, values can overlap the other calls
Target sequence (P9WIQ1 whole entry, looked up): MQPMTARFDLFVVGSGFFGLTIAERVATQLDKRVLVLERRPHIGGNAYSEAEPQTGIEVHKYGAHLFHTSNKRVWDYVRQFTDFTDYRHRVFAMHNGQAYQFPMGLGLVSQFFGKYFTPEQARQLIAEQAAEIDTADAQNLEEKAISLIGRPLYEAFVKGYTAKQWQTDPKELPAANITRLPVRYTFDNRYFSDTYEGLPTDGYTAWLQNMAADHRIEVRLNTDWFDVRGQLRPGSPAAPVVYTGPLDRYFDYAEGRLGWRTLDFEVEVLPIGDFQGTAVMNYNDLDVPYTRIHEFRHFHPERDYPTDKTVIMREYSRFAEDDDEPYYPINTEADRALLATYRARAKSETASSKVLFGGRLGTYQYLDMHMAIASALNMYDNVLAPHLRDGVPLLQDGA
Mtb bLac sens – beta-lactam sensitization of Mtb H37Rv, H37Rv | M. tuberculosis H37Rv growth with meropenem, percent inhibition | inhibition, % at 25 µM | hit rate 0.27% among 330,000; call rule not given here;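 note: growth measured after seven days incubation then overnight dye step; 0% = bacteria only wells and 100% = bacteria with antibiotic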
FBA Mtb inh – Mtb FBA enzyme inhibitors, primary screen, biochemical, fluorescence, strain H37Rv | Fructose-bisphosphate aldolase (Mycobacterium tuberculosis (strain ATCC 25618 / H37Rv)), … | purified M. tuberculosis FBA, fluorescence read-out | inhibition, % at 1 µM | hit rate 2.3% among 360,000 | AID 588726, 2011;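 note: 0% = vehicle and 100% = reference inhibitor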
Target sequence (P9WQA3 whole entry, looked up): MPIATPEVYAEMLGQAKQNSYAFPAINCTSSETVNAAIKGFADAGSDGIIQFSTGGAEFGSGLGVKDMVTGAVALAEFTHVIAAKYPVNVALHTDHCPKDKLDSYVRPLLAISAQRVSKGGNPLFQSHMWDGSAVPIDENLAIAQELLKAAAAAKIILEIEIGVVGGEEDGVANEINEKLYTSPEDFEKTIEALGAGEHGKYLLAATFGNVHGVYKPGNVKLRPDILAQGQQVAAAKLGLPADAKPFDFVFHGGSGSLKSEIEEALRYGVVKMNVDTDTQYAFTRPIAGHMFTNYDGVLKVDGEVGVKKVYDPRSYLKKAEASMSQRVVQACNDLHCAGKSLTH
Mtb FBA inh conf – M. tuberculosis aldolase blockers, biochemical, fluorescence, strain H37Rv, confirmation | inhibition, % at 1 µM | shares compounds with FBA Mtb inh | AID 651616, 2012 | purified M. tuberculosis FBA, fluorescence read-out | hit rate 78% among 5,600;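 note: 0% = vehicle wells and 100% = reference inhibitor wells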
GDH-TPI counter-2 – GDH-TPI coupling enzyme inhibitors, artefact control for M. tuberculosis FBA inhibitor project, biochemical, fluorescence, high throughput; inhibition, % at 1 µM; AID 652141, 2013; shares compounds with FBA Mtb inh; hit rate 81% among 5,600; GDH-TPI coupled enzyme counterscreen; in the data active = inhibition above about 10%
GDH-TPI DR – GDH-TPI coupling enzyme inhibitors, dose response, artefact control for M. tuberculosis FBA inhibitor project, biochemical, fluorescence, IC50; shares compounds with FBA Mtb inh; GDH-TPI coupled enzyme assay, artifact counterscreen; IC50, µM; hit rate 79% among 170; AID 652145, 2013; call rule not given here
* hit, by the source's call; ? = inconclusive; nt = not tested or not shown; + = active, no number. The list is not random: actives were taken first. Their share in the collection is about 3.2%. Cut-off read from the data, not from the text of the source, unless noted: active = inhibition above about 27%; inactive = the rest.

SMILES | SSB-PriA inh | Rv3671c inh | GDH-TPI counter-1 | Mtb UGM inh | Mtb bLac sens | FBA Mtb inh | Mtb FBA inh conf | GDH-TPI counter-2 | others
CCCc1cc(=O)oc2cc(OCC(=O)NCCCn3ccnc3)c(Cl)cc12 | -6.2 | -12.8 | 11.8 | -0.5 | -2.6 | 3.4 | nt | nt
O=C(O)COc1ccc2c3c(c(=O)oc2c1)CCC3 | -1.2 | 5.0 | 6.0 | 1.1 | -8.4 | 96.3* | 71.8* | 47.2*
Cc1cc(OCC(=O)N2CCC(C(=O)O)CC2)c2c(C)c(C)c(=O)oc2c1 | -5.9 | 0.5 | 8.8 | -1.9 | -1.5 | 86.6* | -5.2 | -6.5
COc1ccc2c(c1OC)C(=O)N(c1ccccn1)C2 | -2.0 | -9.5 | 0.6 | -0.5 | 4.0 | 44.6* | 114.6* | 105.8*
CC1(C(=O)NCc2ccccc2)Cc2c(-c3ccccc3)ccnc2O1 (stereo not drawn) | nt | nt | 3.6 | nt | nt | 1.7 | nt | nt
Cc1ccc(OCC(=O)N2CCC3(CC2)CC(=O)c2ccccc2O3)cc1 | -4.4 | 6.5 | 3.5 | 4.8 | -11.4 | 5.0 | nt | nt
Cc1ccc(-c2nc(CN(C)C)cc(CN(C)C)c2O)cc1 | 7.6 | 3.2 | 25.9 | 0.1 | -4.1 | 80.1* | 4.9 | -5.0
CC1(C)Cc2cccc(OCC(=O)N3CCN(C(c4ccccc4)c4ccccc4)CC3)c2O1 | -3.0 | nt | nt | nt | nt | nt | nt | nt
C/C(=N/Nc1ccc(C)cc1)C1(C)N(O)C(C)(C)C(c2ccco2)=[N+]1[O-] (stereo not drawn) | nt | 4.7 | 7.7 | 3.3 | 77.9 | 33.3* | 73.7* | 57.9*
Fc1ccc(C2=NN(c3ccccc3)C(c3ccco3)C2)cc1 (stereo not drawn) | -46.7 | 11.8 | 2.2 | -3.9 | -1.0 | 47.6* | 60.3* | 47.8*
O=C(CCC1CCCN(C(=O)C2=CCCC2)C1)N1CCN(c2ccccn2)CC1 (stereo not drawn) | 3.5 | -1.8 | 5.4 | -2.6 | 3.8 | 40.8* | 0.6 | -2.9
COc1ccc(-c2ccc3oc(-c4ccc(OC)cc4)c(-c4ccc(OC)cc4)c3c2)cc1 | 1.8 | 0.1 | 10.3 | -1.2 | -6.2 | -1.8 | nt | nt
Fc1ccc(C2CC(c3cccs3)=NN2c2ccccc2)cc1 (stereo not drawn) | -47.2 | nt | 2.2 | nt | nt | 107.3* | 32.9* | 21.7*
COc1ccc2oc(-c3cccs3)cc(=O)c2c1 | -9.0 | nt | nt | nt | nt | nt | nt | nt
c1ccc(-c2nc3ccccn3c2-c2ccccc2)cc1 | -1.7 | 4.8 | 15.7 | 2.2 | -4.5 | 28.9* | 0.5 | -3.4
CC(=O)COc1cc(C)cc2oc(=O)c(C)c(C)c12 | -12.5 | 1.6 | 15.2 | -1.6 | 5.3 | 37.9* | + | +
Cc1cc(N2CCOCC2)nc2ccc(NC(=S)NC(C)C)cc12 | -1.9 | -1.2 | 7.9 | 6.2 | 11.2 | 36.6* | 108.2* | 96.0*
COCCNC(=S)Nc1ccc2nc(N3CCOCC3)cc(C)c2c1 | 3.8 | 2.6 | 7.9 | -0.6 | -5.2 | 50.6* | 0.4 | -3.4
O=C(COc1ccc2ccccc2c1)NCC1CCN(C2CCCC2)CC1 | 0.0 | nt | nt | nt | nt | nt | nt | nt
CC(C)n1c(/C=C/c2ccccc2)nc2ccccc21 | -68.4 | -12.9 | 34.3* | -1.6 | 60.1 | 66.5* | 36.3* | 20.1*
CCCCc1cc(=O)oc2cc(C)cc(OCC(=O)NCCN3CCOCC3)c12 | -16.2 | -1.0 | 14.5 | -2.9 | 2.5 | 51.4* | + | 170.0*
C=CCn1c(SCC(=O)N(CC)C2CCS(=O)(=O)C2)nc2cc(C(=O)O)ccc2c1=O (stereo not drawn) | 5.5 | 0.3 | 4.8 | -2.1 | -8.9 | 32.2* | 111.0* | 89.2*
COc1ccc(/C=N/NC(=O)c2cc3c(ccc4ccccc43)o2)cc1OC | nt | nt | 25.8 | -0.9 | -2.4 | 6.7 | nt | nt
Cc1nc2c(cc1N)nc(C)n2Cc1ccccc1 | -3.0 | -1.5 | 0.5 | 3.4 | -6.8 | 98.6* | 19.8 | 3.3 | GDH-TPI DR=1.18*
COC(=O)c1ccccc1NC(=O)c1ccc2nnsc2c1 | -14.0 | nt | nt | nt | nt | nt | nt | nt
SMILES | SSB-PriA inh | Rv3671c inh | GDH-TPI counter-1 | Mtb UGM inh | Mtb bLac sens | FBA Mtb inh | Mtb FBA inh conf | GDH-TPI counter-2 | others
CS(=O)(=O)N1CCN(c2ccc(-c3cccs3)nn2)CC1 | -5.0 | nt | nt | nt | nt | nt | nt | nt
O=c1cc(-c2ccccc2)nc2cc(-c3ccc(F)cc3)[nH]n12 | -8.6 | -2.4 | 3.1 | -0.2 | 1.1 | 44.4* | -0.5 | -3.2
COc1ccc(-c2csc(SCC(=O)Nc3cccc(C(F)(F)F)c3)n2)cc1 | -26.0 | nt | nt | nt | nt | nt | nt | nt
Cc1ccc(N2C(=N)C(=C3Nc4ccccc4S3)C(c3ccccc3)C2=O)cc1 (stereo not drawn) | -3.0 | nt | nt | nt | nt | nt | nt | nt
CC(=NNC(=O)CNc1ccccc1Cl)C(C)(C)C | -11.1 | nt | nt | nt | nt | nt | nt | nt
Cn1nccc1C(=O)Nc1ccccc1C#N | 4.0 | nt | nt | nt | nt | nt | nt | nt
Cc1cc(C)nc(SCc2nc3ncccn3c2Br)n1 | -9.8 | 1.8 | 10.2 | -1.7 | -5.9 | 66.3* | 31.0* | 9.6 | GDH-TPI DR=2.71*
COc1ccc(-c2cc(=O)c3cc(F)ccc3[nH]2)cc1 | -20.4 | 0.3 | -2.0 | -0.2 | -11.1 | 31.1* | 126.1* | 98.5*
COc1cc2[nH]c3c(=O)n(N)c(=O)[nH]c3c2cc1OC | -6.5 | -0.3 | 11.2 | -1.9 | 4.3 | 34.2* | 1.4 | -3.7
Cc1ccc(-n2nc3ccc(NC(=O)C(C)C)cc3n2)cc1 | -18.9 | 1.3 | -1.6 | 0.4 | 0.8 | 23.0 | nt | nt
CCOC(=O)N1CCN(C(=O)c2cccn3c(=O)c4sccc4nc23)CC1 | -12.1 | -0.4 | 53.3* | 0.1 | -6.5 | 66.1* | 9.1 | -5.8
CC(C)(C=NO)/[N+]([O-])=C/C=[N+](\[O-])C(C)(C)C=NO | -0.9 | nt | nt | nt | nt | nt | nt | nt
N#Cc1cccnc1OC1CCN(C(=O)Cn2cnc3ccccc32)CC1 | 2.0 | nt | nt | nt | nt | nt | nt | nt
O=C(NCc1ccc2c(c1)OCO2)c1csc(-c2cnccn2)n1 | -34.0 | nt | nt | nt | nt | nt | nt | nt
O=C(NCc1ccccc1Br)c1cccc2c1C(=O)c1ccc(-c3ccc(OC(F)(F)F)cc3)cc1S2(=O)=O | -6.4 | -37.6 | 2.2 | 3.6 | 3.6 | 2.8 | nt | nt

Screening data from PubChem BioAssay.
